This is a sample that favours compounds with a hit; in the whole collection about 5.2% have one here.
Sfp inh = inhibitors of Bacillus subtilis Sfp phosphopantetheinyl transferase; Q9F4F7; AID 1490; hit rate 3.5% among 310,000; Biochemical Sfp PPTase activity, qHTS; Potency, µM, hits mostly inhibitors;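 note: the enzyme is Sfp with the accession as filed and its product quenches rhodamine fluorescence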
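Reaction rates are the 30-min fluorescence difference (ex 525, em 598 nm) in wells containing 15 nM Sfp, 5 uM rhodamine-CoA and 12.5 uM BHQ-2-YbbR at pH 7.6 with 10 mM MgCl2.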
Tau fluor counter = counter-screen for tau fibril formation inhibitors; hit rate 0.93% among 280,000; tau K18 P301L Alexa594 fluorescence, heparin fibrillization; AID 1463; Potency, µM (doses to about 57.7 µM); note: nearly all actives have a fitted effect of over 55% in size
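Human K18 P301L tau (15 uM unlabeled plus 0.24 uM Alexa 594-labeled, final) in 100 mM sodium acetate pH 7 was mixed with compound and 20 uM heparin and incubated 6 hr at 37 C.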
Coupling enz = inhibits coupling enzyme system, counter-screen for aldolase hits; coupling enzyme system counterscreen, AmpLite Red fluorescence; activity change, negative = inhibition, % at 58.2 µM, hits read low; hit rate 0.67% among 290,000; AID 2472; in the data active = activity change below about -30%
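Fluorescence at 525 nm excitation and 598 nm emission measured inhibition of the coupled detection system without aldolase. Compounds (at 57.5 uM final) were preincubated 10 min at room temperature with coupling enzyme reagent before a 20 min substrate/AmpLite Red step.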
Tau ThT inhib = inhibitors of human tau fibril formation, thioflavin T binding | P10636 | recombinant tau K18 P301L (four-repeat tau fragment), heparin-induced fibrillization, ThT fluorescence | Potency, µM (top dose mostly 57.4 µM), hits mostly inhibitors | hit rate 2.1% among 270,000; note: nearly all actives have a fitted effect of over 55% in size
Target sequence (P10636 561-689 P618L limits assumed): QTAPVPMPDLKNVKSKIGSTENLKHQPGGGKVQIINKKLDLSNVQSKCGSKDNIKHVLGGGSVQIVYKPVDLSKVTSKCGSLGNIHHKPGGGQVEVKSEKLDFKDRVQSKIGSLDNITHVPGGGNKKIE
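Tau K18 P301L fragment (15 uM unlabeled plus 0.24 uM Alexa 594-labeled) in 100 mM sodium acetate pH 7 with compound, fibrillization induced by 20 uM heparin for 6 hr at 37 C. Thioflavin T (30 uM) added, fluorescence read after 1 hr (ex 450, em 510 nm).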
Tau fibril FP = tau fibrillization inhibition (FP) | P10636 | K18 P301L tau heparin fibrillization, Alexa594 FP, 6 h | Potency, µM (series often up to 57.7 µM), actives largely listed as inhibitors | hit rate 0.39% among 280,000; note: nearly all actives have a fitted effect of over 55% in size
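Human tau K18 […] P301L fragment, 15 uM unlabeled plus 0.24 uM Alexa 594-labeled tau (final), with compound and 20 uM heparin in 100 mM sodium acetate pH 7; 6 hr at 37 C, then Alexa 594 FP read.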
Numbers stand for hits; – = inactive; ? = inconclusive; · = not tested or not shown; ! = repeats disagree; [ ] = remark or other dose. Unless noted, calls come from the whole dose curve; as a rule, active = well fitted curve in the direction sought with a large enough effect; inconclusive = small, poorly fitted or top-dose-only effect, or another doubt; inactive = no such curve, though single readings can be large; an effect the other way counts as inactive or inconclusive.

SMILES	Sfp inh	Tau fluor counter	Coupling enz	Tau ThT inhib	Tau fibril FP
Cc1noc(C)c1-c1ccc2ncnc(NCc3cccc(C(F)(F)F)c3)c2c1	–	·	–	·	·
O=C(CC1Sc2ccc(C(F)(F)F)cc2NC1=O)Nc1ccc(Cl)c(C(F)(F)F)c1 (centres undefined)	·	?	·	–	11µM
CCC1CN(C(=O)N2CCC(C(=O)N3CCN(c4cc(C)ccc4C)CC3)CC2)c2ccccc2O1 (centres undefined)	·	?	·	–	–
Cc1ccc(S(=O)(=O)N2CN(Cc3ccco3)c3nc4ccccc4nc32)cc1	–	–	–	–	–
CC1(OC(=O)C2CCCC2)C(=O)C=C2C=C(c3ccsc3)N(CC3CC3)C=C2C1=O (centres undefined)	–	–[11.6 µM]	-34.5!	?	–[11.6 µM]
CCCCC/C=C\C[C@@H](O)/C=C/C=C/C=C/[C@@H](O)CCCC(=O)O	–	–	–	–	–
Cc1ccc(-c2cc(C(=O)NCc3ccco3)c3ccccc3n2)o1	45µM	–	–	?	–
N#Cc1cc(N)ccc1Sc1ccc(Cl)cc1	–	16µM[quencher]	–	–	–
COC(=O)C1=C(C(=O)OC)C2(OC1c1cccc(F)c1)C(=O)c1ccccc1C2=O (centres undefined)	79µM	–	–	–	–
CCCN(CCC)CCNC(=O)c1cc(Sc2ccc(Cl)cc2)nc2ccccc12	·	–	·	–	–
CC1(C)Cc2c(c(-c3ccco3)nc3sc4c(NCCO)ncnc4c23)CO1	50.1µM	–	–	–	–
CCOC(=O)c1c(NC(=O)c2ccccc2C(=O)O)sc2c1CCCC2	–	·	–	·	·
N#Cc1cc2c([nH]c1=S)CCCC2	11µM	–	–	?	–
CNC(=O)Nc1cccc(-c2cc(-c3c(Cl)cccc3Cl)no2)c1	–	?	–	–	22.4µM
CCc1ccc(NC(=O)Cn2nc(C(F)(F)F)c3c2CCCC3)cc1	·	–	·	–	?
C#CCOCCOCCOCCNc1nc(N2CCN(C(=O)[C@H](Cc3cc4ccccc4[nH]3)n3cc([C@@H](N)C(C)CC)nn3)CC2)nc(N2CCN(C(=O)[C@H](Cc3cc4ccccc4[nH]3)n3cc([C@@H](N)Cc4ccc(O)cc4)nn3)CC2)n1 (some centres undefined)	50.1µM	–	–	?	–
COc1ccccc1CNc1ncccn1	79µM	·	–	·	·
COC(=O)c1ccccc1NC(=O)CCS(=O)(=O)c1nc(-c2ccc3c(c2)OCO3)cc(C(F)(F)F)n1	·	–	·	–	–
C/C(CC(=O)Nc1ccc(Cl)cc1Cl)=N\NC(N)=S	–	–	–	–	–
COc1ccc(C(=O)Nc2nc3c(s2)CCc2cc(OC)ccc2-3)cc1	·	11.2µM[quencher]	·	10µM	?
CN(C)S(=O)(=O)NCCNC(=O)c1cc(OCC(F)(F)F)ccc1OCC(F)(F)F	–	–	–	–	–
Cc1cccc(N/N=C/c2ccccc2O)c1	–	16µM[quencher]	–	?	?
COC(=O)c1c(SCC(=O)Nc2cccc(Cl)c2C)[nH]c2ccccc2c1=O	·	–	·	16µM	?
C=CCn1c(O)c(N=Nc2ccccc2C)c2ccccc21	25.1µM	–	–	?	–
Cc1ccc(C(C)C)c(OCC(=O)NN=C(CCl)CCl)c1	50µM	–	–	?	–
SMILES	Sfp inh	Tau fluor counter	Coupling enz	Tau ThT inhib	Tau fibril FP
CCCCc1ccc(-n2nc3cc(Cl)c(NC(=O)c4ccc(OC)cc4)cc3n2)cc1	·	–	·	–	–
CCCn1c(C)cc(-c2csc(N)n2)c1C	56.2µM	?	–	15.8µM	?
COc1ccc(CN(C(=O)c2ccco2)c2ccccc2)cc1	–	–	–	–	–
COc1ccc(-c2cn3c(n2)sc2cc(C(=O)NCCc4ccccc4)ccc23)cc1	·	–	·	–	–
Cn1nnc(NC(=O)c2cccs2)n1	–	–	–	–	–
O=C(O)c1ccc2c(c1)ncn2C1CCCCCC1	89.1µM	–	–	–	–
COc1ccc2sc(SCCCS(=O)(=O)O)[n+](CCCS(=O)(=O)[O-])c2c1	4.5µM	–	–	–	–
Cc1c(NC(=S)N/N=C/c2ccc(N(C)C)cc2)c(=O)n(-c2ccccc2)n1C	–	–	–	–	–
CCCOC(=O)c1ccc(NC(=O)Cc2csc(C)n2)cc1	·	–	·	–	–
COc1ccc(C)cc1NC(=O)C1CCN(S(=O)(=O)c2c(C)noc2/C=C/c2ccco2)CC1	·	–	·	–	?
Fc1ccccc1/C=N/n1cc(-c2ccccc2)[nH]c1=S	89µM	?	–	?	–
COc1ccc(Nc2cc(C)c3cc(NC(=O)c4cc(OC)cc(OC)c4)ccc3n2)cc1	·	12.6µM[quencher]	·	11.2µM	?
CC(=O)Oc1ccc(C(=O)[C@H]2[C@H]3C(=O)N(c4ccc(C)cc4C)C(=O)[C@H]3[C@@H]3C=CC=NN32)cc1	50.1µM	?	–	?	?
C#CCOCCOCCOCCNc1nc(N2CCN(C(=O)[C@H]([C@@H](C)CC)n3cc([C@@H](N)CC(C)C)nn3)CC2)nc(N2CCN(C(=O)[C@H](Cc3cc4ccccc4[nH]3)n3cc([C@@H](N)CC(C)C)nn3)CC2)n1	–	–	–	?	–
CCCCC/C=C\C/C=C\C/C=C\C/C=C\CCCCCC(N)=O	–	–	–	–	–
CCOc1ccc(NC(=O)c2cnn3c2NC(c2ccccc2)=CC3c2cccc(OC)c2OC)cc1 (centres undefined)	·	?	·	?	–
COCCn1c(=O)cnc2cnc(OC)nc21	–	·	–	·	·
Cc1nc(N2CCCC2)c2c(C(=O)Nc3ccc(C)c(Cl)c3)c(C)oc2n1	·	–	·	–	–
Cc1cccc(NC(=O)Cn2c(=O)n(CCc3ccccc3)c(=O)c3sc4ccccc4c32)c1	·	–	·	–	–
N=C1/C(=C\c2ccc(OCc3ccccc3)cc2)C(=O)N=C2SC(N3CCCC3)=NN12	–	?	–	4µM	–
COc1ccc(-n2c(N)c(C(=O)NCc3ccco3)c3nc4ccccc4nc32)cc1	25µM	?	–	?	?
CC1(C)CC(=O)C(=CN2CCOCC2)C(=O)C1	–	–	–	16µM	?
CN=C1C([N+](=O)[O-])=CC=C2C1=NC1(CCCCC1)N2O	8.9µM	–	-45	–	–
COc1cc2c3c(c1)C(C)CC(C)(C)N3C(=O)C2=O (centres undefined)	–	–	–	?	–
O=C1C([N+](=O)[O-])=C(O)c2cccc3cccc1c23	8.9µM	·	-51	·	·
CN(C)CCCNS(=O)(=O)c1ccc(N2CCN(Cc3ccc4c(c3)OCO4)CC2)c([N+](=O)[O-])c1	71µM	·	–	·	·
CC(C)(C)c1ccc(C(=O)Nc2cccc([N+](=O)[O-])c2)cc1	–	7.9µM[quencher]	–	?	?
COc1ccc(CN(C)c2ccc(-c3nc(-c4ccc(OC)c(OC)c4)no3)cc2[N+](=O)[O-])cc1	·	?	·	?	–
